From PubChem BioAssay
T cruzi growth-1 – blocks T. cruzi growth in NIH3T3 culture; actives 5.9% (n = 77,000); inhibition, % at 8.34 µM; T. cruzi beta-gal in NIH3T3, GalScreen luminescence, 90 h;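 active = mean inhibition above about 93%, with at least 55% of replicates each passing it, limit read from the data, passing the limit was not always enough; inconclusive = only one of those two conditions holds; inactive = neither condition holds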
Pf Dd2 inh – P. falciparum Dd2 growth inhibition. SYBR Green, 72 h; stronger effect = lower value. activity change, % at 10 µM. actives 2.3% (n = 94,000). AID 1159554; in the data active = activity change below about -80%; inconclusive = no clear call, values can overlap the other calls
C diff growth – inhibitors of Clostridium difficile growth; Clostridium difficile clinical isolate growth, OD600, 24 h; stronger effect = lower value; actives 0.25% (n = 86,000); growth activity, negative = inhibition, % at 16 µg/mL (by protocol);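 active = mean growth activity at or below -80% and every replicate also at or below -80%; inconclusive = mean at or below -80% but some replicate above -80%; inactive = mean growth activity above -80%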
T cruzi growth-2 – inhibitors of T. cruzi proliferation; actives 72% (n = 5,600); T. cruzi beta-gal in NIH3T3, GalScreen luminescence, 90 h; inhibition, % at 8.35 µM; shares compounds with T cruzi growth-1;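 active = mean replicate inhibition above about 95% and at least 55% of replicates individually reaching it, limit read from the data; inconclusive = only one of the two criteria is met; inactive = neither criterion is met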
T cruzi growth-3 – inhibitors of T. cruzi proliferation. inhibition, % at 2.09 µM. T. cruzi beta-gal in NIH3T3, GalScreen luminescence, 90 h. actives 21% (n = 5,600). AID 651740. shares compounds with T cruzi growth-1;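 active = mean inhibition above about 95%, with at least 55% of replicates also reaching it, limit read from the data; inconclusive = meets just one of the two conditions; inactive = meets neither condition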
NIH3T3 tox – kills mouse NIH/3T3 fibroblasts; shares compounds with T cruzi growth-1; NIH/3T3 viability, CellTiter-Glo ATP luminescence, 90 h; cytotoxicity (signal decrease), % at 8.35 µM; actives 14% (n = 5,600); AID 651742;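 active = mean signal decrease across replicates above about 35% based on untreated-well scatter, with enough replicates individually passing, limit read from the data; inconclusive = no rule stated though some were filed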
NIH3T3 tox 2 – cytotoxicity in mouse NIH/3T3 fibroblasts; actives 56% (n = 5,600); shares compounds with T cruzi growth-1; NIH/3T3 viability, CellTiter-Glo ATP luminescence, 90 h; AID 651744; inhibition, % at 24.9 µM;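 active = mean loss of cell viability signal at or above a set limit, and enough replicates individually reaching it; inconclusive = meets only the mean limit or only the replicate share; inactive = meets neither condition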
Numbers stand for hits; i = inactive; ? = inconclusive; nt = no result given. This is a sample that favours compounds with a hit; in the whole collection about 6.7% have one here.

SMILES	T cruzi growth-1	Pf Dd2 inh	C diff growth	T cruzi growth-2	T cruzi growth-3	NIH3T3 tox	NIH3T3 tox 2
Cc1ccc(S(=O)(=O)N(C)C[C@@H]2OCCCC[C@@H](C)Oc3ccc(NC(=O)C4CCCCC4)cc3C(=O)N([C@@H](C)CO)C[C@H]2C)cc1	i	i	nt	nt	nt	nt	nt
C[C@H](O)C#Cc1ccc2c(c1)O[C@H](CN(C)Cc1ccncc1)[C@@H](C)CN([C@H](C)CO)S2(=O)=O	i	i	i	nt	nt	nt	nt
CCS(=O)(=O)N1CCCCN2[C@H](CO)[C@H](c3ccc(-c4ccccc4)cc3)[C@H]2C1	i	i	i	nt	nt	nt	nt
C[C@H]1CCCCO[C@H](CN(C)C(=O)Nc2ccc(C(F)(F)F)cc2)[C@@H](C)CN([C@@H](C)CO)C(=O)c2cc(NC(=O)NC3CCCCC3)ccc2O1	109.4	-87.4	i	97.4	106.9	i	i
O=C(C[C@@H]1C[C@@H]2c3cc(NC(=O)Nc4ccc(C(F)(F)F)cc4)ccc3O[C@@H]2[C@@H](CO)O1)NC1CCCCC1	nt	i	i	nt	nt	nt	nt
Cc1ccc(S(=O)(=O)N(C)C[C@@H]2OCCCC[C@@H](C)Oc3ccc(NS(=O)(=O)c4ccc(Cl)cc4)cc3C(=O)N([C@H](C)CO)C[C@H]2C)cc1	i	i	i	nt	nt	nt	nt
C[C@H](CO)N1C[C@H](C)[C@H](CN(C)Cc2ccc(Cl)c(Cl)c2)Oc2c(NS(=O)(=O)c3ccc(F)cc3)cccc2C1=O	i	i	i	nt	nt	nt	nt
C[C@H]1CN([C@@H](C)CO)S(=O)(=O)c2ccc(-c3cccc(F)c3)cc2O[C@H]1CN(C)C(=O)c1cccc(F)c1	i	i	i	nt	nt	nt	nt
COc1ccc(NC(=O)N(C)C[C@@H]2OCCCC[C@@H](C)Oc3ccc(NC(=O)Nc4c(C)noc4C)cc3C(=O)N([C@@H](C)CO)C[C@H]2C)cc1	i	i	i	nt	nt	nt	nt
COc1ccc(S(=O)(=O)N2CCCCN3[C@H](C2)[C@@H](c2ccc(C#CC(C)C)cc2)[C@@H]3CO)cc1	104.6	i	i	102.0	111.7	i	96.9
COc1ccc(S(=O)(=O)Nc2ccc3c(c2)C(=O)N([C@H](C)CO)C[C@H](C)[C@@H](CN(C)Cc2ccc(C(F)(F)F)cc2)OCCCC[C@@H](C)O3)cc1	97.7	i	i	102.1	i	i	84.2
C[C@H](CO)N1C[C@H](C)[C@@H](CN(C)Cc2ccccc2)Oc2c(NC(=O)c3ccc(-c4nccs4)cc3)cccc2C1=O	i	i	i	nt	nt	nt	nt
COc1ccccc1S(=O)(=O)Nc1ccc2c(c1)OC[C@H](C)NC[C@H](C)[C@@H](OC)CN(C)C2=O	nt	i	i	nt	nt	nt	nt
COc1cccc(S(=O)(=O)N2CCCCN3[C@H](CO)[C@@H](c4ccc(C#CC(C)C)cc4)[C@H]3C2)c1	i	i	i	nt	nt	nt	nt
O=C(Nc1ccccc1F)N1CCCCN2[C@H](CO)[C@@H](c3ccc(C#Cc4cccnc4)cc3)[C@@H]2C1	99	i	i	108	i	i	55
CCNC(=O)C[C@@H]1CC[C@H]2[C@@H](COC[C@H](O)CN2C(=O)Nc2ccc(Cl)c(Cl)c2)O1	i	i	nt	nt	nt	nt	nt
CO[C@H](CN(C)C(=O)Nc1ccc(Cl)cc1)[C@@H](C)CN(Cc1ccccc1Cl)[C@@H](C)CO	?	i	nt	108.9	i	i	39.7
C[C@H]1CN([C@@H](C)CO)C(=O)c2c(c3ccccc3n2C)-c2ccccc2CO[C@@H]1CN(C)C(=O)[C@@H](Cc1ccccc1)N(C)C	i	i	i	nt	nt	nt	nt
C[C@@H]1CN([C@H](C)CO)C(=O)c2cc(C#CCN(C)C)cnc2O[C@H]1CN(C)C	nt	i	i	nt	nt	nt	nt
COc1cccc(C#Cc2ccc3c(c2)O[C@H](CN(C)C)[C@H](C)CN([C@@H](C)CO)S3(=O)=O)c1	i	i	i	nt	nt	nt	nt
C[C@@H]1CN([C@H](C)CO)S(=O)(=O)c2ccc(Br)cc2O[C@@H]1CN(C)S(=O)(=O)c1ccc(F)cc1	i	i	nt	nt	nt	nt	nt
O=C(Nc1ccccc1)N1CCCCN2[C@H](CO)[C@H](c3ccc(C#Cc4cccnc4)cc3)[C@H]2C1	i	i	i	nt	nt	nt	nt
O=S(=O)(NC[C@@H]1N[C@@H](CO)[C@H]1c1ccccc1)c1ccccc1	104	i	i	i	i	i	i
C[C@@H]1CCCCO[C@@H](CN(C)Cc2ccccc2)[C@H](C)CN([C@H](C)CO)C(=O)c2cc(NS(=O)(=O)c3cn(C)cn3)ccc2O1	nt	i	i	nt	nt	nt	nt
C[C@H](CO)N1C[C@H](C)[C@@H](CN(C)Cc2ccc(Cl)c(Cl)c2)OCCCC[C@H](C)Oc2ccc(NC(=O)Nc3ccc4c(c3)OCO4)cc2C1=O	i	i	i	nt	nt	nt	nt
SMILES	T cruzi growth-1	Pf Dd2 inh	C diff growth	T cruzi growth-2	T cruzi growth-3	NIH3T3 tox	NIH3T3 tox 2
COCC(=O)N1[C@@H]2CN(C(=O)c3ccncc3)c3ccccc3[C@@H]2[C@@H]1CO	i	i	i	nt	nt	nt	nt
CC(C)CC#Cc1ccc([C@H]2[C@H]3CN(C(=O)NC4CCCC4)CCCCN3[C@H]2CO)cc1	?	i	i	110	i	i	104
COCC#Cc1ccc([C@@H]2[C@@H](CO)N3CCCCN(S(=O)(=O)c4ccccc4C)C[C@@H]23)cc1	i	i	i	nt	nt	nt	nt
COc1cccc(CN2C[C@@H]3N[C@H](C2)C3c2ccc(-c3ccc(C#N)cc3)cc2)c1 (stereo partly drawn)	nt	?	i	nt	nt	nt	nt
N#C[C@@H]1[C@@H](c2ccc(C#CC3CCCC3)cc2)[C@H](CO)N1S(=O)(=O)c1ccccc1	97.4	i	i	95.2	106.9	i	104.5
COc1ccc(S(=O)(=O)Nc2ccc3c(c2)C(=O)N([C@H](C)CO)C[C@H](C)[C@H](CN(C)C(=O)Nc2ccccc2)OCCCC[C@H](C)O3)cc1	99	i	i	108	i	i	i
CNC[C@@H]1Oc2cc(C#CC(C)(C)O)ccc2S(=O)(=O)N([C@@H](C)CO)C[C@H]1C	i	i	i	nt	nt	nt	nt
O=C(N[C@@H]1CC[C@@H](CCNS(=O)(=O)c2ccc(F)cc2)O[C@H]1CO)c1cnccn1	i	i	i	nt	nt	nt	nt
C[C@H](CO)N1C[C@H](C)[C@@H](CN(C)Cc2ccc(C(=O)O)cc2)Oc2ccc(NS(=O)(=O)c3ccc(Cl)cc3)cc2CC1=O	i	i	i	nt	nt	nt	nt
CN1CCN(C(=O)C[C@H]2C[C@@H]3c4cc(NC(=O)CC5CC5)ccc4O[C@@H]3[C@@H](CO)O2)CC1	i	i	i	nt	nt	nt	nt
C[C@H](CO)N1C[C@H](C)[C@@H](CN(C)C(=O)c2cccc(F)c2)Oc2cc(-c3ccncc3)ccc2S1(=O)=O	110	i	i	i	i	i	44
